{"source": "PubChem BioAssay AID2314", "about": "(National Center for Advancing Translational Sciences (NCATS), 2010)", "note": "The campaign covered roughly 300,000 compounds. About 37,000 (12%) were called active. Cut-off read from the data, not from the text of the source: active = max response mostly above about 13% (no sharp cut-off); inactive = mostly below about 14%. The list comes from a sample in which actives are over-represented; it also holds similar structures and randomly drawn compounds.", "data": [{"test": "Cycloheximide Counterscreen for Small Molecule Inhibitors of Shiga Toxin; note: read at 38.3 µM for the half of the compounds with a filed dose; 0% is about no effect", "settings": "cell reporter, cycloheximide protein synthesis inhibition counterscreen; active compounds read high", "values": [{"smiles": "COC(=O)Cc1ccc(NC(=S)NCc2ccco2)cc1", "max response": "10.2% (inactive)"}, {"smiles": "Cc1cc(SCC(=O)c2ccccc2)nc(SCC(=O)c2ccccc2)n1", "max response": "6.74% (inactive)"}, {"smiles": "Cc1[nH][nH]c(=O)c1N=Nc1ccccc1", "max response": "-2.86% (inactive)"}, {"smiles": "Cn1cc(CNC(=O)c2ccc(OC3CCN(Cc4ccccn4)CC3)cc2)cn1", "max response": "9.98% (inactive)"}, {"smiles": "COC(=O)c1c(NC(=O)CCCC(=O)O)sc2c1CCCCC2", "max response": "1.25% (inactive)"}, {"smiles": "CNC(=O)N1c2ccccc2C=Cc2ccccc21", "max response": "-2.75% (inactive)"}, {"smiles": "Cc1ccc(C(=O)CSc2nnc(Cn3nnc4ccccc43)n2C)cc1", "max response": "-0.925% (inactive)"}, {"smiles": "Nc1nc(Nc2ccccc2F)nc(NC2CCCCC2)c1[N+](=O)[O-]", "max response": "-1.02% (inactive)"}, {"smiles": "N/C(=N\\OC(=O)CCc1ccccc1)c1cccnc1", "max response": "27.3% (active)"}, {"smiles": "CCC(C)NC(=O)CSC1=Nc2ccccc2C2=NC(CCC(=O)NCc3ccco3)C(=O)N12", "note": "(centres undefined)", "max response": "0.985% (inactive)"}, {"smiles": "Cc1ccccc1CN1C(=O)c2ccccc2Sc2ccc(C(=O)NCCCN3CCOCC3)cc21", "max response": "-3.67% (inactive)"}, {"smiles": "COc1ccc(-c2nnc(SC(C)C#N)o2)cc1", "note": "(centres undefined)", "max response": "27.2% (inactive)"}, {"smiles": "COc1ccc(C(=O)Nc2ccc(C(=O)NCC3CCCO3)cc2)c(OC)c1OC", "note": "(centres undefined)", "max response": "-0.955% (inactive)"}, {"smiles": "Fc1ccccc1COc1ccccc1CNCc1ccncc1", "max response": "-2.19% (inactive)"}, {"smiles": "CCCCC(CC)CNCc1cccn1CCN1CCOCC1", "note": "(centres undefined)", "max response": "-0.53% (inactive)"}, {"smiles": "Cc1ccc(-c2noc(CSc3nnnn3-c3ccccc3)n2)cc1", "max response": "17.8% (active)"}, {"smiles": "COc1ccc(/C=C2/C(=O)N(c3ccccc3)N=C2C)c(OC)c1", "max response": "-1.9% (inactive)"}, {"smiles": "CC(C)n1c(COc2ccccc2)nc2ccccc21", "max response": "2.4% (inactive)"}, {"smiles": "Clc1ccc(C2=CSC3=Nc4cccc5cccc(c45)N23)cc1", "max response": "11.3% (active)"}, {"smiles": "CC1CCCCC1NC(=O)CO/N=C/c1ccc(OC(F)F)cc1", "note": "(centres undefined)", "max response": "1.26% (inactive)"}, {"smiles": "COc1ccc(C(C(=O)NC2CCCCC2)N(C(=O)c2snc(C(N)=O)c2N)c2ccccc2OC)cc1", "note": "(centres undefined)", "max response": "-4.3% (inactive)"}, {"smiles": "Cc1ccnc(NC(=O)CCC(=O)N(CC(=O)NCCc2ccccc2)Cc2cccs2)c1", "max response": "-8.74% (inactive)"}, {"smiles": "Cc1ccc(-n2c(Cc3cccs3)nnc2SCC(=O)OC(C)C)cc1", "max response": "18.3% (inactive)"}, {"smiles": "O=C(NCc1ccncc1)C(=O)NCC1OCCN1S(=O)(=O)c1ccc(Br)cc1", "note": "(centres undefined)", "max response": "-5.83% (inactive)"}, {"smiles": "COc1ccc(C(=O)Nc2ccccc2C(=O)N/N=C/c2ccccc2OC)cc1", "max response": "17.9% (inactive)"}, {"smiles": "CN(c1ccc(OCC(=O)O)cc1)S(=O)(=O)c1ccc2ccccc2c1", "max response": "-2.07% (inactive)"}, {"smiles": "Cc1cc(OCc2ccc(C(=O)Nc3ccc(C(=O)O)cc3)o2)ccc1Cl", "max response": "0.897% (inactive)"}, {"smiles": "COC(=O)c1ccc(S(=O)(=O)N2CCc3ccccc3C2)cc1", "max response": "-0.876% (inactive)"}, {"smiles": "CC(C)(C)c1nc2ccccc2c(=O)n1N1C(=O)c2ccccc2C1=O", "max response": "-2.32% (inactive)"}, {"smiles": "CC(=O)Nc1nc(C)c(-c2csc(Nc3ccc(S(N)(=O)=O)cc3)n2)s1", "max response": "-0.544% (inactive)"}, {"smiles": "CNS(=O)(=O)c1cccc(C(=O)NCC2CCCCC2)c1", "max response": "-3.55% (inactive)"}, {"smiles": "COc1ccc(-n2c(C)nc3c(cnn3-c3ccccc3)c2=O)cc1", "max response": "-2.87% (inactive)"}, {"smiles": "CC(C)(C)c1ccc(C(=O)CSc2ncn[nH]2)cc1", "max response": "37.3% (active)"}, {"smiles": "O=C(c1ccc(F)cc1)n1cc(C(=S)N2CCOCC2)c2ccccc21", "max response": "7.24% (inactive)"}, {"smiles": "COc1ccc(N2CC(C(=O)NCCS(=O)(=O)N3CCN(c4ccccc4)CC3)CC2=O)cc1", "note": "(centres undefined)", "max response": "5.23% (inactive)"}, {"smiles": "COc1ccc(OCc2ccc(-c3nc4ccccc4c(=O)n3N)o2)cc1", "max response": "30.2% (active)"}, {"smiles": "CSc1ccccc1NC(=O)c1cc(Cl)sc1Cl", "max response": "2.39% (inactive)"}, {"smiles": "Cc1ccc(S(=O)(=O)Nc2nc(C)cc(N/N=C/c3ccc(O)cc3)n2)cc1", "max response": "-2.44% (inactive)"}, {"smiles": "Cc1nn(Cc2ccccc2Cl)c(Cl)c1C(=O)OC(C(=O)NC(N)=O)C(C)C", "note": "(centres undefined)", "max response": "-4.81% (inactive)"}, {"smiles": "CC1(C)CC2CC(C)(CN2c2ncnc3ccc(Br)cc23)C1", "note": "(centres undefined)", "max response": "-0.269% (inactive)"}, {"smiles": "COc1cc(/C=N/NC(=O)CCc2n[nH]c(=O)[nH]c2=O)ccc1O", "max response": "-0.284% (inactive)"}, {"smiles": "CC1=C(C)C(=O)OC(C(C)C2CCC3C4CC=C5CC(OC6OC(COC7OC(CO)C(O)C(O)C7O)C(O)C(O)C6O)CC(O)C5(C)C4CCC23C)C1", "note": "(centres undefined)", "max response": "7.38% (inactive)"}, {"smiles": "Cc1cccc(NC(=O)c2ccc3nsnc3c2)c1C", "max response": "10.4% (active)"}, {"smiles": "CCc1nccn1CCC(=O)N1CCCC(N2CCN(c3ccccc3F)CC2)C1", "note": "(centres undefined)", "max response": "15.2% (inactive)"}, {"smiles": "COCc1c(C(=O)N/N=C\\c2cccnc2)nnn1-c1nonc1N", "max response": "-4.36% (inactive)"}, {"smiles": "COc1ccc(CNC(=O)COc2cccnc2[N+](=O)[O-])cc1", "max response": "-2.66% (inactive)"}, {"smiles": "Cc1cc(-c2csc(N)n2)c(C)n1-c1ccccc1", "max response": "28.2% (inactive)"}, {"smiles": "O=C(Cn1ncc2c3ccccc3n(Cc3ccccc3)c2c1=O)NCc1ccccn1", "max response": "-1.24% (inactive)"}, {"smiles": "COc1cc2ccccc2cc1C(=O)Nc1ccccc1C", "max response": "29.7% (active)"}, {"smiles": "O=C1CCCC(O)=C1N=Nc1ccc(S(=O)(=O)N2CCOCC2)cc1", "max response": "16% (inactive)"}, {"smiles": "CCN1CCC2(CC1)N=C(c1ccc(F)cc1)C(=S)N2C(=O)c1ccc(C)cc1", "max response": "-0.381% (inactive)"}, {"smiles": "S=C(Nc1cccc(Cl)c1)Nc1ccc2c(c1)OCCO2", "max response": "42.2% (active)"}, {"smiles": "CCC1CCCCN1C(=O)CSc1nc(C)cc(C)n1", "note": "(centres undefined)", "max response": "0.953% (inactive)"}, {"smiles": "COc1ccccc1C1CCN(C(=S)Nc2ccc(Br)cc2)CC1", "max response": "21.5% (active)"}, {"smiles": "Cn1c(N)c(C(=O)COC(=O)/C=C/c2ccc(OC(F)F)cc2)c(=O)n(C)c1=O", "max response": "9.63% (inactive)"}, {"smiles": "COc1ccc(C(=O)NC2CC2)cc1OC1CCN(C/C=C/c2ccccc2)CC1", "max response": "2.49% (inactive)"}, {"smiles": "CCc1ccc(N2CC(O)=C(c3nc4ccccc4c(=O)[nH]3)C2=N)cc1", "max response": "4.62% (inactive)"}, {"smiles": "COc1ccc(CCNC(=O)CN2C(=O)COc3ccc(S(=O)(=O)N4CCCC4)cc32)cc1OC", "max response": "-2.34% (inactive)"}, {"smiles": "COc1ccc(C(=O)N/N=C2\\CCS(=O)(=O)c3ccc(F)cc32)cc1OC", "max response": "-4.85% (inactive)"}]}]}
